# KCC2 mod – KCC2 (human) Cl- transport modulation. Q9H2X9. KCC2 cells, thallium flux FluoZin-2 fluorescence. B-score of Tl+ flux slope (higher = more flux/activation; lower = inhibition) at 10 µM. 190,000 compounds, 2.2% hits. AID 1456;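 active = thallium flux slope and its plate-corrected score both differing from the plate sample mean at a set confidence after two filtering rounds, in either direction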;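 also: slope of fluorescence scaled to starting intensity during 10 to 20 s after thallium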
# H9c2 protect – myocardial damage modulation in H9c2 cells; H9c2 cardiomyocytes, H2O2 injury protection, ATPLite, 2 h; protection from H2O2 cell death, % at 20 µM; 360,000 compounds, 0.63% hits;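 active = compounds giving at least 50% protection of heart cells from peroxide-induced death in the single-dose screen, raw or plate-pattern-corrected value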;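 also: 0% = DMSO wells with peroxide and 100% = DMSO wells without peroxide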
# PHOSPHO1 block – PHOSPHO1 (human) inhibition | Q8TCT1 | recombinant PHOSPHO1, absorbance phosphatase assay | inhibition, % at 13.3 µM | 290,000 compounds, 1.1% hits; in the data active = inhibition above about 60%
# Efflux pump mplx – inhibitors of Candida antifungal efflux pumps expressed in yeast. inhibition, % at 10 µM. 330,000 compounds, 0.44% hits. S. cerevisiae Candida pump triplex, Nile Red efflux;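 active = plate passing quality check with inhibition over a set limit, or well fluorescence over plate mean plus 4 SD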;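 also: Nile Red retained in pooled yeast measured as flow cytometry median fluorescence; 0% = buffer negative control and 100% = Enniatin B positive control; higher means more Nile Red kept so more efflux inhibition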
# Calb FLC – affects C. albicans growth with fluconazole. 300,000 compounds, 0.57% hits. AID 1979. growth inhibition, % (concentration not given with the values). C. albicans CaCi-2 (fluconazole-resistant clinical isolate) + fluconazole, Alamar Blue growth, 48 h;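 active = growth inhibition above about 58% in most replicates, limit read from the data, passing the limit was not always enough; inconclusive = exactly half the replicates above a set limit; inactive = most replicates below a set limit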;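 also: all wells also contain fluconazole at 8 µg/ml as a sub-toxic cotreatment; 0% = median of DMSO wells and 100% = median of geldanamycin control wells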
# KCC2 sec1 – confirmation of human KCC2 transport modulators | shares compounds with KCC2 mod | HEK293-KCC2, thallium flux, FluoZin2 fluorescence; stronger effect = higher value | normalised thallium flux (F/F0 slope) at 10 µM | 3,700 compounds, 15% hits;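 active = thallium flux slope above the same plate's solvent-only control mean plus 3 SD; inconclusive = the two replicate wells disagree; inactive = no significant difference from solvent-only control wells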
# KCC2 bumet counter – thallium flux persisting under bumetanide in KCC2 cells, counter-screen secondary assay. shares compounds with KCC2 mod. HEK293-KCC2 + bumetanide/ouabain, thallium flux FluoZin2; stronger effect = higher value. normalized thallium flux at 10 µM. 3,700 compounds, 49% hits. AID 1714;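 active = thallium entry rate above the same plate's blocked-transporter control wells by more than 3 SD; inconclusive = the two repeat wells disagree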;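 also: raw slope of fluorescence over initial fluorescence between 10 and 20 s after thallium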
# KCC2 secondary2 – confirmation of human KCC2 transport modulators; 3,700 compounds, 23% hits; HEK293-KCC2, thallium flux FluoZin2 fluorescence; actives lie on both sides; F/F0 rise rate, 10–20 s post-thallium; shares compounds with KCC2 mod; normalized thallium flux at 10 µM; AID 1715;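 active = thallium flux slope more than 3 SD above or below the plate's solvent-only control mean, mostly below; inconclusive = the two repeat wells disagreed; inactive = no significant shift from solvent-only controls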;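 also: raw slope with 0.1% DMSO as baseline and bumetanide as block control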
# HEK counter1 – parental HEK flux effect, counter-screen. thallium flux rate (normalised fluorescence) at 10 µM. HEK293 parental cells, thallium flux FluoZin2, ouabain; baseline-ratio fluorescence slope, 10–20 s after thallium. 3,700 compounds, 46% hits. shares compounds with KCC2 mod;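 active = thallium flux rate significantly above the same plate's solvent-only control wells, beyond their mean plus 3 SD; inconclusive = the two replicate wells gave conflicting results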
# KCC2 retest ouab – modulates human KCC2 on retest with ouabain. shares compounds with KCC2 mod. HEK293-KCC2, thallium flux FluoZin2 fluorescence; bidirectional: low = inhibitor, high = activator. raw Tl+ flux slope (below DMSO = inhibition, above = activation) at 10 µM. 3,700 compounds, 48% hits;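 active = thallium flux slope beyond 3 SD from same-plate DMSO control mean in most replicates, usually higher, sometimes lower; inconclusive = repeat tests gave conflicting results; inactive = no significant difference from controls in most replicates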;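 also: slope of initial-normalized fluorescence between seconds 10 and 20 after thallium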
# HEK293 Tl flux2 – parental HEK flux effect, counter-screen 2; shares compounds with KCC2 mod; HEK293 parental, thallium flux FluoZin-2 fluorescence slope; thallium flux slope at 10 µM; 3,700 compounds, 33% hits; AID 1718;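 active = thallium flux slope above the same plate's solvent-control mean plus 3 SD in both duplicate wells; inconclusive = duplicate wells that disagreed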;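 also: run without ouabain in cells lacking the KCC2 cotransporter; slope of fluorescence scaled to its starting value between 10 and 20 s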
# Active calls of the source: *; ? = inconclusive; · = no result shown. Shown are actives, neighbours in structure and some others; about 3.3% of the full set was active somewhere.
SMILES,KCC2 mod,H9c2 protect,PHOSPHO1 block,Efflux pump mplx,Calb FLC,KCC2 sec1,KCC2 bumet counter,KCC2 secondary2,HEK counter1,KCC2 retest ouab,HEK293 Tl flux2
O=C(CNC(=O)C12CC3CC(CC(C3)C1)C2)OCc1ccc(F)cc1Cl,·,7,·,0,·,·,·,·,·,·,·
CC(=O)Nc1ccc(S(=O)(=O)N2CCN(C(C)CCc3ccccc3)CC2)cc1 (centres undefined),·,-11,19,0,-15,0.016,0.0049,0.021*,0.0076,0.014,0.01
Cc1c(/C=N/NC(N)=O)c2ccccn2c1C(=O)c1ccc(F)cc1,0.21,43,-8,0,34,·,·,·,·,·,·
CC1CCCC(NC(=O)CCn2c(=S)oc3ccccc32)C1C (centres undefined),-0.84,-3,27,0,-5,0.0085,0.0068,0.032,0.0074,0.022,?
Nc1nonc1C(=O)NCCN=Cc1ccccc1O,-4.6*,15,24,0,-1,?,?,0.032,0.0081,0.02,0.011
O=C(CC(=O)Nc1cccc(Cl)c1)N/N=C\c1ccccc1,0.39,-9,12,3,3,·,·,·,·,·,·
Cc1cccc(-c2nc(=S)c3c(n2Cc2ccco2)CCCC3)c1,21*,6,-45,0,3,0.0064,0.021*,0.032,0.018*,0.032*,0.015*
CCCCOc1ccc(S(N)(=O)=O)cc1,0.06,2,0,0,-3,·,·,·,·,·,·
COc1ccc(Br)cc1CNC(=O)Cn1nc(C)n2cccc2c1=O,·,7,22,0,-7,·,·,·,·,·,·
Cc1ccc(-n2nc(C(=O)O)cc2-c2ccc(Cl)cc2)cc1,-3.7*,2,20,0,49,0.0093,0.0066,0.036,0.0039,0.017*,0.011
O=C(NN=Cc1ccc2c(c1)OCO2)c1ccccc1,·,-4,·,·,·,·,·,·,·,·,·
Cc1ccc2nc(N3CCN(Cc4ccc(F)cc4)C3=O)c(C)cc2c1,·,-14,-4,0,0,0.016,0.0051,0.024*,0.007,0.013,0.0099
CCC1CCCCN1C(=S)NC(=O)c1cccs1 (centres undefined),63*,8,-81,·,10,0.036*,0.1*,0.086*,0.088*,0.088*,0.087*
Cc1cc(=O)[nH]c(NN=C2CCCCC2C)n1 (centres undefined),·,4,·,·,·,·,·,·,·,·,·
CC(NC(=O)c1ccco1)C(=O)OCc1cccc(Cl)c1 (centres undefined),6.1*,5,-1,0,5,0.0099,0.0057,0.035,0.0064,0.02,0.01
Cc1ccc(S(=O)(=O)NC2=NCN(Cc3ccccc3)CN2)cc1,-3.3*,4,-3,0,13,0.0084,0.0061,0.033,0.0078,?,0.011
COc1cc(OC)c(-c2nn3c(-c4ccncc4)nnc3s2)cc1OC,·,·,6,·,·,·,·,·,·,·,·
NC(=O)c1cc(Cc2ccccc2)sc1NC(=O)c1ccco1,-0.87,-6,24,0,-8,·,·,·,·,·,·
Cc1cc(NC(=O)CSc2n[nH]c(-c3ccc(Cl)cc3Cl)n2)no1,·,-2,·,0,·,·,·,·,·,·,·

# Screens deposited in PubChem by several laboratories.
